# In paper PMC7862700, “An all-to-all approach to the identification of sequence-specific readers for epigenetic DNA modifications on cytosine”:
# Key:
# Assay in all cases: DAPPL (digital affinity profiling via proximity ligation, sequencing); 10 mM Tris-HCl pH 7.5, 50 mM NaCl, 1 mM DTT, 4% glycerol, room temperature, 30 min; GST-TFs on glutathione beads, 16-mer random dsDNA library, 0.1% formaldehyde crosslink after washing; high values mean tight binding
# FLI1 = target: T1, FLI1 (Homo sapiens, UniProt Q01543 1-452); settings: protein: recombinant; tags: N-terminal GST; dsDNA, one strand shown
# T1 sequence: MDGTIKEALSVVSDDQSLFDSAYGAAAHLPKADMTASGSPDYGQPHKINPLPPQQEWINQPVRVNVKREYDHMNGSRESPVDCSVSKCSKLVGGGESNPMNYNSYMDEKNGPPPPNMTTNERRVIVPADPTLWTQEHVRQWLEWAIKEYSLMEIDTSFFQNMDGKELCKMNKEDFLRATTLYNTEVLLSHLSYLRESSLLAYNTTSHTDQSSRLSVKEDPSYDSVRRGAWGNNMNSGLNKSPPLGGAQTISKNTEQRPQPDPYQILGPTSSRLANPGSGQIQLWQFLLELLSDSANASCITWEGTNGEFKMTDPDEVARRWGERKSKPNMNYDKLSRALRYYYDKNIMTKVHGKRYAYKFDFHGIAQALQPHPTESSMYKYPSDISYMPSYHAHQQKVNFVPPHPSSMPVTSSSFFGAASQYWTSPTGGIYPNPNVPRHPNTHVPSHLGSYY
# In short: (§1)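 Binding signal is defined as a hexamer's read frequency for one factor over its frequency for the tag-only sample. To obtain reads, GST-fused human transcription factors were expressed in yeast, captured on glutathione beads, barcoded with DNA and pooled with that sample. Pools met 200 nmole of a 16-mer random double-stranded DNA library in Tris/NaCl/DTT/glycerol buffer for 30 min at room temperature before washing, 0.1% formaldehyde crosslinking, proximity ligation (BsaI/T4 ligase, 1 h, 37 °C), PCR and Illumina NextSeq500 sequencing.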
# ELK1 = target: T2, ELK1 (Homo sapiens, UniProt P19419 1-428); settings: protein: recombinant; tags: N-terminal GST; dsDNA, one strand shown
# T2 sequence: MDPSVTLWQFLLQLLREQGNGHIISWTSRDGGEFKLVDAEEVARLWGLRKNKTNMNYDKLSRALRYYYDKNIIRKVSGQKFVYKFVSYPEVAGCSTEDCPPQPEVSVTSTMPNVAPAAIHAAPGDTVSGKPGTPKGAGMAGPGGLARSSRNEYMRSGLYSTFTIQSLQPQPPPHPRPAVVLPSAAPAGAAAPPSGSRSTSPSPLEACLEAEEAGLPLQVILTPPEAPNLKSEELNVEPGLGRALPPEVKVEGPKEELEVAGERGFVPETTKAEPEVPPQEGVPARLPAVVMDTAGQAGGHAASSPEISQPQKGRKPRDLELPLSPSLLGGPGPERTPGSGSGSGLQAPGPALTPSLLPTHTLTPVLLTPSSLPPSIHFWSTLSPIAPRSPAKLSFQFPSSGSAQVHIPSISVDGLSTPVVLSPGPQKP
# In short: as §1
# GABPA = target: T3, GABPA (Homo sapiens, UniProt Q06546 1-454); settings: protein: recombinant; tags: N-terminal GST; dsDNA, one strand shown
# T3 sequence: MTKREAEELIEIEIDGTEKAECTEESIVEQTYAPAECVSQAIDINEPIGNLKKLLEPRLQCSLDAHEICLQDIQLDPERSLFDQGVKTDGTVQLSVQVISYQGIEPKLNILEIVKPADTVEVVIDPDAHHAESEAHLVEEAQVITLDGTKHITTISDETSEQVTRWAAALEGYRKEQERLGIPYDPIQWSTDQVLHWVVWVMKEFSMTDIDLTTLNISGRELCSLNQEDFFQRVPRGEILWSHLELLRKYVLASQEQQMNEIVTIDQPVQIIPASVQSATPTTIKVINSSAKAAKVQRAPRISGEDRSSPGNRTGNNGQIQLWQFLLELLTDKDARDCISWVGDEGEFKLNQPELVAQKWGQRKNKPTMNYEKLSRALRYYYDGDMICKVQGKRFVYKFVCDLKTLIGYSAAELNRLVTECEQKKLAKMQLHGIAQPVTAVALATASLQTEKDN
# In short: as §1
# ERG = target: T4, ERG (Homo sapiens, UniProt P11308 1-479); settings: protein: recombinant; tags: N-terminal GST; dsDNA, one strand shown
# T4 sequence: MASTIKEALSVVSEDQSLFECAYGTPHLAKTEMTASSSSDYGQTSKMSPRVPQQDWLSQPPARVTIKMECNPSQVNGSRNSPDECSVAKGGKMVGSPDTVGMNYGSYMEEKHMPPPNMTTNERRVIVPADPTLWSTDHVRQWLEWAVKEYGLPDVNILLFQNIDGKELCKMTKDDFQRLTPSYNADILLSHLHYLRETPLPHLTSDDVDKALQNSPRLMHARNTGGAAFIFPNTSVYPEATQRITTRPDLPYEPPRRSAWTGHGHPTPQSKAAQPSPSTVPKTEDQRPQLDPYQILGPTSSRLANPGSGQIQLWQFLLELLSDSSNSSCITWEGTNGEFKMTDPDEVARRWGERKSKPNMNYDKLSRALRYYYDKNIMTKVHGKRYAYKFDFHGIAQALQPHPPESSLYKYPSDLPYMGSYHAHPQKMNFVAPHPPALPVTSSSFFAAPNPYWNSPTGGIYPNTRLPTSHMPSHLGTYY
# In short: as §1
# ELF1 = ELF1 (Homo sapiens, UniProt P32519 1-619); settings: protein: recombinant; tags: N-terminal GST; dsDNA, one strand shown
# In short: as §1
# EHF = target: T5, EHF (Homo sapiens, UniProt Q9NZC4 1-300); settings: protein: recombinant; tags: N-terminal GST; dsDNA, one strand shown
# T5 sequence: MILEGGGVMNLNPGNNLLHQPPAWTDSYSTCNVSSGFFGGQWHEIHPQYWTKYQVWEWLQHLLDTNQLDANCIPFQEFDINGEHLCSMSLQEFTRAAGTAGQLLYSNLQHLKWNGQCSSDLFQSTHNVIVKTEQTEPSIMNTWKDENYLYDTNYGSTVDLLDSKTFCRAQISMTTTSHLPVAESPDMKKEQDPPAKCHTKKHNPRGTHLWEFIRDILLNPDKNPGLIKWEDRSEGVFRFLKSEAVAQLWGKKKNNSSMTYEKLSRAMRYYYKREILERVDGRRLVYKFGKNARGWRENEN
# In short: as §1
# SPI1 = SPI1 (Homo sapiens, UniProt P17947 1-270); settings: protein: recombinant; tags: N-terminal GST; dsDNA, one strand shown
# In short: as §1
# SPIB = SPIB (Homo sapiens, UniProt Q01892 1-262); settings: protein: recombinant; tags: N-terminal GST; dsDNA, one strand shown
# In short: as §1
# ELK3 = target: T6, ELK3 (Homo sapiens, UniProt P41970 1-407); settings: protein: recombinant; tags: N-terminal GST; dsDNA, one strand shown
# T6 sequence: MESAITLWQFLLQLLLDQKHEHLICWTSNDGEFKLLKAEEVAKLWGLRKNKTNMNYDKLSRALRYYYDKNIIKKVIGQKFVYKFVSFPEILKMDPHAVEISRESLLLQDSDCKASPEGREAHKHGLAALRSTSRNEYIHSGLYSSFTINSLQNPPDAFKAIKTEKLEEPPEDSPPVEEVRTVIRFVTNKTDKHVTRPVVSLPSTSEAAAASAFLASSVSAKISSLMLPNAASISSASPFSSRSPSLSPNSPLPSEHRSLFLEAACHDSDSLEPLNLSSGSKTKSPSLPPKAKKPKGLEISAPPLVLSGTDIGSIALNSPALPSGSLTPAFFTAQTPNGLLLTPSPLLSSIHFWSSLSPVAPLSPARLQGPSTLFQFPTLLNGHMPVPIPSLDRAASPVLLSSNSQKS
# In short: as §1
# FEV = target: T7, FEV (Homo sapiens, UniProt Q99581 1-238); settings: protein: recombinant; tags: N-terminal GST; dsDNA, one strand shown
# T7 sequence: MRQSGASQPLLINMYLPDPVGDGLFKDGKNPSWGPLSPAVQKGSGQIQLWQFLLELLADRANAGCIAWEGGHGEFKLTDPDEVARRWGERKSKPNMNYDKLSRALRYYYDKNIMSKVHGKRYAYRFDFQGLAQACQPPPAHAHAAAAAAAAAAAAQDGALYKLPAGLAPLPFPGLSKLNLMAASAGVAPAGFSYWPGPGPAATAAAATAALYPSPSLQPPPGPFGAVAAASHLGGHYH
# In short: as §1
# ETV5 = ETV5 (Homo sapiens, UniProt P41161 1-510); settings: protein: recombinant; tags: N-terminal GST; dsDNA, one strand shown
# In short: as §1
# HSF1 = HSF1 (Homo sapiens, UniProt Q00613 1-529); settings: protein: recombinant; tags: N-terminal GST; chain copies: 3; dsDNA, one strand shown
# In short: as §1
# SPIC = target: T8, SPIC (Homo sapiens, UniProt Q8N5J4 1-248); settings: protein: recombinant; tags: N-terminal GST; dsDNA, one strand shown
# T8 sequence: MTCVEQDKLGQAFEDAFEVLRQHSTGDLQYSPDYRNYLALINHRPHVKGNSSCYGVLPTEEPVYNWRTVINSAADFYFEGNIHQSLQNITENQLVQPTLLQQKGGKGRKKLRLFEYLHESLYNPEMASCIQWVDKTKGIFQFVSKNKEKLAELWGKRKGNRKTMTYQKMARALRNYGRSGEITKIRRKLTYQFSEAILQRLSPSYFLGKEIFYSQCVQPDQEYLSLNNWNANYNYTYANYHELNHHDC
# In short: as §1
# ELF4 = ELF4 (Homo sapiens, UniProt Q99607 1-663); settings: protein: recombinant; tags: N-terminal GST; dsDNA, one strand shown
# In short: as §1
# ELK4 = target: T9, ELK4 (Homo sapiens, UniProt P28324-2 1-405); settings: protein: recombinant; tags: N-terminal GST; dsDNA, one strand shown
# T9 sequence: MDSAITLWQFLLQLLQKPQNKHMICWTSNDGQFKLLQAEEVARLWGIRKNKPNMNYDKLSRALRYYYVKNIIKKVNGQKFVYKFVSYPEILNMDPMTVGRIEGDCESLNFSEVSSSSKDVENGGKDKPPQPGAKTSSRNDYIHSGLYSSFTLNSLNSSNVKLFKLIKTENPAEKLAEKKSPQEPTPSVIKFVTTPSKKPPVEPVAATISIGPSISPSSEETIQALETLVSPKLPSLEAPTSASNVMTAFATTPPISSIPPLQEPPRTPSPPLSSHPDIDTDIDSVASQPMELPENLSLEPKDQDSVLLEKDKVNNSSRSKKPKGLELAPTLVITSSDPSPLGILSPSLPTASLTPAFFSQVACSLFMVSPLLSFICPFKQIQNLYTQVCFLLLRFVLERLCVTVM
# In short: as §1
# ETV2 = target: T10, ETV2 (Homo sapiens, UniProt O00321 1-342); settings: protein: recombinant; tags: N-terminal GST; dsDNA, one strand shown
# T10 sequence: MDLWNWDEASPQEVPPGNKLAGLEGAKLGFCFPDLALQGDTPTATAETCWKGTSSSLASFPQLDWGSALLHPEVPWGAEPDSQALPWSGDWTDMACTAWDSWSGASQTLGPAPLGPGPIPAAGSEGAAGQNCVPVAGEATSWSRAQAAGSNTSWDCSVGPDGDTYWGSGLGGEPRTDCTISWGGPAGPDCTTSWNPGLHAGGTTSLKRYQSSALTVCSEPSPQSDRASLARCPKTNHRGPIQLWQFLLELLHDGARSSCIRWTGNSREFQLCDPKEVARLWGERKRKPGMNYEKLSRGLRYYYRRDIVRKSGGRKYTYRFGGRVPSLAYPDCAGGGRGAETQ
# In short: as §1
# ELF3 = target: T11, ELF3 (Homo sapiens, UniProt P78545 1-371); settings: protein: recombinant; tags: N-terminal GST; dsDNA, one strand shown
# T11 sequence: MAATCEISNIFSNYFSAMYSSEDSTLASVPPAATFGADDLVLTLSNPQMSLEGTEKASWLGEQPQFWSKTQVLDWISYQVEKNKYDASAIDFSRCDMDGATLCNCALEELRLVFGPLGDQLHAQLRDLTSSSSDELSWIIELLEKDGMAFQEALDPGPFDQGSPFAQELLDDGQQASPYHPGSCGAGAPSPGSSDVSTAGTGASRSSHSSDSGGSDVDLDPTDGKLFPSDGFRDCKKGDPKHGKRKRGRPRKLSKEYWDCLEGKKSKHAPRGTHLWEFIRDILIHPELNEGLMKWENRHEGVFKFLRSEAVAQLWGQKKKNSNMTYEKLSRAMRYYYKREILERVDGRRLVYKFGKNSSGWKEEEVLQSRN
# In short: as §1
# CRX = CRX (Homo sapiens, UniProt O43186 1-299); settings: protein: recombinant; tags: N-terminal GST; dsDNA, one strand shown
# In short: as §1
# ETV1 = ETV1 (Homo sapiens, UniProt P50549 1-477); settings: protein: recombinant; tags: N-terminal GST; dsDNA, one strand shown
# In short: as §1
# ETV5, sequence (P41161 whole entry): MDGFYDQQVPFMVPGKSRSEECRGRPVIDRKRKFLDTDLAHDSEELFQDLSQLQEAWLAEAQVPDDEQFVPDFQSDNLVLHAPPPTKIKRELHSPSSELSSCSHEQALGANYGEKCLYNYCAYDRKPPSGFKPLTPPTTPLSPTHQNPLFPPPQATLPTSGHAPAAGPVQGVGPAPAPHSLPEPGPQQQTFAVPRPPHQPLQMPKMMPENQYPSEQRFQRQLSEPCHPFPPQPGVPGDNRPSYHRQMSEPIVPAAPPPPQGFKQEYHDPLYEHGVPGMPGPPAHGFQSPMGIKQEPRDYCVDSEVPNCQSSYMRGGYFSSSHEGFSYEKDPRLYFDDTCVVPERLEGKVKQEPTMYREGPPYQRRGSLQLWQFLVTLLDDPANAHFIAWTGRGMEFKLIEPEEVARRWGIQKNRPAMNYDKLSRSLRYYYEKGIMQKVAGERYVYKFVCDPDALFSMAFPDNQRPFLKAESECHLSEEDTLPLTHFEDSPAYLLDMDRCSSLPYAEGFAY
# HSF1, sequence (Q00613 whole entry): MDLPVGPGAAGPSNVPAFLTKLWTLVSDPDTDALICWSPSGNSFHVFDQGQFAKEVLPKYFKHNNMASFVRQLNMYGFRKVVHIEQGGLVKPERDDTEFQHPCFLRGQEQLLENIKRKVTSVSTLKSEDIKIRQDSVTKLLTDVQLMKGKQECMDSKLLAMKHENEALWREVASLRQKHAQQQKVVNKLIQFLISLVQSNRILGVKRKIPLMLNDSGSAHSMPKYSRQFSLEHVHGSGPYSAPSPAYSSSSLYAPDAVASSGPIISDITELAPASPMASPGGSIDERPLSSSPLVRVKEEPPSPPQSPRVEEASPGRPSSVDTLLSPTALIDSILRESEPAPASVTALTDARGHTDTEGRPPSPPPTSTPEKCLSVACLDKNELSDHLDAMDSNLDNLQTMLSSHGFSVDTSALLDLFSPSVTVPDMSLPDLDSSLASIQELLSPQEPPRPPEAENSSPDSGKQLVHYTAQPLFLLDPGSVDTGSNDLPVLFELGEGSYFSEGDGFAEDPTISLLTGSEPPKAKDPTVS
# ELF4, sequence (Q99607 whole entry): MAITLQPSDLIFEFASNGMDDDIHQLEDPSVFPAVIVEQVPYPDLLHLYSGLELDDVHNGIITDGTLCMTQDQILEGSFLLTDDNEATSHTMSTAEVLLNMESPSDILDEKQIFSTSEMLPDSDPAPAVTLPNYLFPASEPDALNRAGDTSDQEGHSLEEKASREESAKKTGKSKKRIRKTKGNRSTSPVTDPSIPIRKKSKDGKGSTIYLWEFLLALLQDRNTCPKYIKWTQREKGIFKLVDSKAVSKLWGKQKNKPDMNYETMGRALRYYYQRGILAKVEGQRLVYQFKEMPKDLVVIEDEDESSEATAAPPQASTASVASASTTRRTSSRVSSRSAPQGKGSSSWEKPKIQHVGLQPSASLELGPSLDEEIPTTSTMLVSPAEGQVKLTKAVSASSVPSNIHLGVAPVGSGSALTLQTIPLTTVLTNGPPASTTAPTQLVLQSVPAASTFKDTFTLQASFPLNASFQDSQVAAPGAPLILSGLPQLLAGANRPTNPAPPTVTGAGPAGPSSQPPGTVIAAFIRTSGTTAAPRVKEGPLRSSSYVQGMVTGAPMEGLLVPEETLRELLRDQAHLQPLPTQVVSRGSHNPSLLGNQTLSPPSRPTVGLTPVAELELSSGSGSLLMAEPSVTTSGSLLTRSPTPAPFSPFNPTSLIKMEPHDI
# SPIB, sequence (Q01892 whole entry): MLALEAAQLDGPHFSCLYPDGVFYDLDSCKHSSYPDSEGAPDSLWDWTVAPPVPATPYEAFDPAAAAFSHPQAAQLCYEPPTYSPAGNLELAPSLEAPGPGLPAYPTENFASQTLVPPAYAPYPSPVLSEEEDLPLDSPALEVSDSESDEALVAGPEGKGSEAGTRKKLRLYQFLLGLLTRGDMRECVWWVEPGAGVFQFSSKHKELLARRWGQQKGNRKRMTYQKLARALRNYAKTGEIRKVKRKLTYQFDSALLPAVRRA
# CRX, sequence (O43186 whole entry): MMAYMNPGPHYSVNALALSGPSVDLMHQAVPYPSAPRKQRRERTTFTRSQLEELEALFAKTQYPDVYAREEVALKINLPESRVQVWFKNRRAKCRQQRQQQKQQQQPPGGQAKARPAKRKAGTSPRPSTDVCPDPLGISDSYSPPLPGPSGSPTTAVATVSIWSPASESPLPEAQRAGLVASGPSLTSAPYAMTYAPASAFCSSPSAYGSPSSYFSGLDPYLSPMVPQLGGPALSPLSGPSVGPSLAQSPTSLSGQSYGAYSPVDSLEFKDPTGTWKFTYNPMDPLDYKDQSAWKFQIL
# ETV1, sequence (P50549 whole entry): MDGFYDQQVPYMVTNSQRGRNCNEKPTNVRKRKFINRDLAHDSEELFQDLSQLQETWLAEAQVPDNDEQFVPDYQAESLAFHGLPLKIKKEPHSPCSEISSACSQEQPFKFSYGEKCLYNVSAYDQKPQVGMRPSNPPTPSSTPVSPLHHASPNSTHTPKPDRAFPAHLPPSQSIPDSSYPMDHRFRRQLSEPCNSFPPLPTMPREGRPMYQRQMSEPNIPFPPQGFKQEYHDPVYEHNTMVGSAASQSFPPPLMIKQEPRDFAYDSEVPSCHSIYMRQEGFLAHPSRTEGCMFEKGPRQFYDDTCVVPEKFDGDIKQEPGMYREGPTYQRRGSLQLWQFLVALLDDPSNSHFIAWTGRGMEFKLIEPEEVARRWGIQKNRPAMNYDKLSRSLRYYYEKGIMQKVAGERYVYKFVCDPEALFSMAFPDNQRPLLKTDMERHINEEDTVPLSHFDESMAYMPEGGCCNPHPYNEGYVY
# ELF1, sequence (P32519 whole entry): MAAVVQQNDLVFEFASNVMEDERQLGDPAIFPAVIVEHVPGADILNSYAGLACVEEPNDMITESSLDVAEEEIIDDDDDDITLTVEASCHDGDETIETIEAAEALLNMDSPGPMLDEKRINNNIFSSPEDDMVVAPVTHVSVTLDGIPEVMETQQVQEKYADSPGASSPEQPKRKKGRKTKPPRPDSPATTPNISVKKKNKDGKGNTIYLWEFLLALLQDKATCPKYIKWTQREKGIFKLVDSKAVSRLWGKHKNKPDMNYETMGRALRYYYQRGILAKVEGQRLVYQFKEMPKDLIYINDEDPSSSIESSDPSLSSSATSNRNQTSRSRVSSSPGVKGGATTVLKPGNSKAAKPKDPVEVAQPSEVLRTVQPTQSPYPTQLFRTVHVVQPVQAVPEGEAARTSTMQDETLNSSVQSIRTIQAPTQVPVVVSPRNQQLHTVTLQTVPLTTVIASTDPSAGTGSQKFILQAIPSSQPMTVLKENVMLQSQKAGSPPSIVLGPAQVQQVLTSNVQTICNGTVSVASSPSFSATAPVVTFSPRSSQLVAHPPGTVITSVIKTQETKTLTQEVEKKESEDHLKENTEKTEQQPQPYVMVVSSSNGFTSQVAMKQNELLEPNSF
sequence,measurement,setting,value
GCCCTA,binding signal,FLI1,"1.29 fold enrichment (6-mer frequency, TF over GST control)"
same,binding signal,ELK1,"1.24 fold enrichment (6-mer frequency, TF over GST control)"
same,binding signal,GABPA,"1.21 fold enrichment (6-mer frequency, TF over GST control)"
same,binding signal,ERG,"1.15 fold enrichment (6-mer frequency, TF over GST control)"
same,binding signal,ELF1,"1.19 fold enrichment (6-mer frequency, TF over GST control)"
same,binding signal,EHF,"1.12 fold enrichment (6-mer frequency, TF over GST control)"
same,binding signal,SPI1,"1.19 fold enrichment (6-mer frequency, TF over GST control)"
same,binding signal,SPIB,"1.28 fold enrichment (6-mer frequency, TF over GST control)"
same,binding signal,ELK3,"1.19 fold enrichment (6-mer frequency, TF over GST control)"
same,binding signal,FEV,"1.28 fold enrichment (6-mer frequency, TF over GST control)"
same,binding signal,ETV5,"1.16 fold enrichment (6-mer frequency, TF over GST control)"
same,binding signal,HSF1,"1.13 fold enrichment (6-mer frequency, TF over GST control)"
same,binding signal,SPIC,"1.18 fold enrichment (6-mer frequency, TF over GST control)"
same,binding signal,ELF4,"1.24 fold enrichment (6-mer frequency, TF over GST control)"
same,binding signal,ELK4,"1.24 fold enrichment (6-mer frequency, TF over GST control)"
same,binding signal,ETV2,"1.06 fold enrichment (6-mer frequency, TF over GST control)"
same,binding signal,ELF3,"1.19 fold enrichment (6-mer frequency, TF over GST control)"
same,binding signal,CRX,"1.27 fold enrichment (6-mer frequency, TF over GST control)"
same,binding signal,ETV1,"1.06 fold enrichment (6-mer frequency, TF over GST control)"
